A number with no mark means an inactive call.
compound: C#CCNC(=O)CCSSCCC(=O)NCCc1ccc(C=O)c(C=O)c1; test: lysine labeling ratio R10:1 (500 µM / 50 µM probe), SILAC-ABPP in living cells; higher = lower intrinsic lysine reactivity toward the probe, active = 2 or less; settings: HeLa; probe concentrations 500 vs 50 µM
Outline: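 With forward and reverse label swaps, light and heavy SILAC HeLa cells, alive and in PBS at room temperature, were exposed to either 500 µM or 50 µM of an alkyne-tagged lysine probe bearing a disulfide link. After mixing, lysates were clicked to biotin-azide, cut with trypsin, pulled down on neutravidin, freed with DTT, alkylated and analysed on a TIMS-TOF Pro by LC-MS/MS. The per-lysine value R is the median over forward and reverse replicates of the filtered median high-probe/low-probe MS1 peptide ratio. It is capped at 20.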

Chain of UniProt Q14980 (Q14980 whole entry): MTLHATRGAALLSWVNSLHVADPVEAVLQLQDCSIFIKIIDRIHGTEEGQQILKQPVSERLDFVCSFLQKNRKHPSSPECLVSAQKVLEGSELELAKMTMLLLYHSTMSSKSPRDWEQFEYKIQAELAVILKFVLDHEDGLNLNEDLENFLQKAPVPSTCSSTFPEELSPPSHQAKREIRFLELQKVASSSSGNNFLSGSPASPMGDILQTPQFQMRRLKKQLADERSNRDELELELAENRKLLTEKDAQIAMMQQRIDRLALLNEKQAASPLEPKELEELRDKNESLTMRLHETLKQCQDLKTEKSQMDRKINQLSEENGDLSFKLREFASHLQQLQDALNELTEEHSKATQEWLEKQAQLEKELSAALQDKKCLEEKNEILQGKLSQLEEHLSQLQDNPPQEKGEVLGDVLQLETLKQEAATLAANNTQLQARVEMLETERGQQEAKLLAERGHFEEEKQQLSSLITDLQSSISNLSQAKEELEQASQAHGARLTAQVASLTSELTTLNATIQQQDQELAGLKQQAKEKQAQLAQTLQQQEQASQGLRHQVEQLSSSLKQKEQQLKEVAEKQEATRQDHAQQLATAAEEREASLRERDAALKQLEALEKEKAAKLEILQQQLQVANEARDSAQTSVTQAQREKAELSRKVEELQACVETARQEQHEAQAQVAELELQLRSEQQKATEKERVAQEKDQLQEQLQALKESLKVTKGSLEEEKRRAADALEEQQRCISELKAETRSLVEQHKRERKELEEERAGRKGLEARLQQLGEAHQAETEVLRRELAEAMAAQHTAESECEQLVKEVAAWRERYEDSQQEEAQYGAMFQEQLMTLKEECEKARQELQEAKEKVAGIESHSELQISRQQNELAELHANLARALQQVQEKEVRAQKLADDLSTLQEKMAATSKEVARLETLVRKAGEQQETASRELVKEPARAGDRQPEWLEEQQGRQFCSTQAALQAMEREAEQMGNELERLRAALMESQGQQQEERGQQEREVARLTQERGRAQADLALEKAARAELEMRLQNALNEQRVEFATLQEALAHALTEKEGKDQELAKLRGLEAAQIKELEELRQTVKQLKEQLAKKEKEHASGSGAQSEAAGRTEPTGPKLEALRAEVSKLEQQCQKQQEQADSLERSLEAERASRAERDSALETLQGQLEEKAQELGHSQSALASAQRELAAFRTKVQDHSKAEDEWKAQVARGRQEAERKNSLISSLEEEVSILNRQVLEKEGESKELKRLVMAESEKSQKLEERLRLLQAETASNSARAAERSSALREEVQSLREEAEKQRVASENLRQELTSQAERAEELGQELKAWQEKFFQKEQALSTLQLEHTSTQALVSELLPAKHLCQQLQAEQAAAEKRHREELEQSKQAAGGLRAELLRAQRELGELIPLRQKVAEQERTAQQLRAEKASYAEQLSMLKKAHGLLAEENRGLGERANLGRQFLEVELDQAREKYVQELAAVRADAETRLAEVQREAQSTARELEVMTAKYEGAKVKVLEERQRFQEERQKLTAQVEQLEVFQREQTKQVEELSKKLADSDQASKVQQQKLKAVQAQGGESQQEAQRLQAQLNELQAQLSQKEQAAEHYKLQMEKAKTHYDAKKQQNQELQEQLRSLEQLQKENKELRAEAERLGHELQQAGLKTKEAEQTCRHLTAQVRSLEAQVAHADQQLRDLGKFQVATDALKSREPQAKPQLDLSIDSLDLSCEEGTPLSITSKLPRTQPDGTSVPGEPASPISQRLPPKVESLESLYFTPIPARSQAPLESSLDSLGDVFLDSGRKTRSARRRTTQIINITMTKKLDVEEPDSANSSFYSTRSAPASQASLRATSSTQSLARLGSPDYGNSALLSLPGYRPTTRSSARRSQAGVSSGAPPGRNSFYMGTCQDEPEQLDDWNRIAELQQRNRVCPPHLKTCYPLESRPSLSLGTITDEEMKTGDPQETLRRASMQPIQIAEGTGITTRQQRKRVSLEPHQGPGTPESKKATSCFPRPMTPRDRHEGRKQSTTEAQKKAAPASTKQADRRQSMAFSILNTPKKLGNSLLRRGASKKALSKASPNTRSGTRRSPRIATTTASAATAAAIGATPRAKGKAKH
Chain of UniProt P31947 (P31947 whole entry): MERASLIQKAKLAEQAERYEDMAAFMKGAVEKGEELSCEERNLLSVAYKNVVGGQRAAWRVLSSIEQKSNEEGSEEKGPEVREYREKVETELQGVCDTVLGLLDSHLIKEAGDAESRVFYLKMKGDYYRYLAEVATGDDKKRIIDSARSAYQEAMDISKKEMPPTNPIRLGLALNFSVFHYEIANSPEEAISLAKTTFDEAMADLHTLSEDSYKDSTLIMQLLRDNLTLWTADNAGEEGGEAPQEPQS
Chain of UniProt P09758 (P09758 whole entry): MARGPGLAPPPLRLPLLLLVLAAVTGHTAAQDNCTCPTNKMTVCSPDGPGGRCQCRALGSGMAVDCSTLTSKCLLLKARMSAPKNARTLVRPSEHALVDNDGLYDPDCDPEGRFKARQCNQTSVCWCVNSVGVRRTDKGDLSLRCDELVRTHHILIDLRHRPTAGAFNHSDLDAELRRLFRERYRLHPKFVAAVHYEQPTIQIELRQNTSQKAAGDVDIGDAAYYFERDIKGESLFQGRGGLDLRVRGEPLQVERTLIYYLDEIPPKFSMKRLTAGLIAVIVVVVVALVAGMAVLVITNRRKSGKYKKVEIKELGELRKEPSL
Chain of UniProt P23467 (P23467 whole entry, looked up): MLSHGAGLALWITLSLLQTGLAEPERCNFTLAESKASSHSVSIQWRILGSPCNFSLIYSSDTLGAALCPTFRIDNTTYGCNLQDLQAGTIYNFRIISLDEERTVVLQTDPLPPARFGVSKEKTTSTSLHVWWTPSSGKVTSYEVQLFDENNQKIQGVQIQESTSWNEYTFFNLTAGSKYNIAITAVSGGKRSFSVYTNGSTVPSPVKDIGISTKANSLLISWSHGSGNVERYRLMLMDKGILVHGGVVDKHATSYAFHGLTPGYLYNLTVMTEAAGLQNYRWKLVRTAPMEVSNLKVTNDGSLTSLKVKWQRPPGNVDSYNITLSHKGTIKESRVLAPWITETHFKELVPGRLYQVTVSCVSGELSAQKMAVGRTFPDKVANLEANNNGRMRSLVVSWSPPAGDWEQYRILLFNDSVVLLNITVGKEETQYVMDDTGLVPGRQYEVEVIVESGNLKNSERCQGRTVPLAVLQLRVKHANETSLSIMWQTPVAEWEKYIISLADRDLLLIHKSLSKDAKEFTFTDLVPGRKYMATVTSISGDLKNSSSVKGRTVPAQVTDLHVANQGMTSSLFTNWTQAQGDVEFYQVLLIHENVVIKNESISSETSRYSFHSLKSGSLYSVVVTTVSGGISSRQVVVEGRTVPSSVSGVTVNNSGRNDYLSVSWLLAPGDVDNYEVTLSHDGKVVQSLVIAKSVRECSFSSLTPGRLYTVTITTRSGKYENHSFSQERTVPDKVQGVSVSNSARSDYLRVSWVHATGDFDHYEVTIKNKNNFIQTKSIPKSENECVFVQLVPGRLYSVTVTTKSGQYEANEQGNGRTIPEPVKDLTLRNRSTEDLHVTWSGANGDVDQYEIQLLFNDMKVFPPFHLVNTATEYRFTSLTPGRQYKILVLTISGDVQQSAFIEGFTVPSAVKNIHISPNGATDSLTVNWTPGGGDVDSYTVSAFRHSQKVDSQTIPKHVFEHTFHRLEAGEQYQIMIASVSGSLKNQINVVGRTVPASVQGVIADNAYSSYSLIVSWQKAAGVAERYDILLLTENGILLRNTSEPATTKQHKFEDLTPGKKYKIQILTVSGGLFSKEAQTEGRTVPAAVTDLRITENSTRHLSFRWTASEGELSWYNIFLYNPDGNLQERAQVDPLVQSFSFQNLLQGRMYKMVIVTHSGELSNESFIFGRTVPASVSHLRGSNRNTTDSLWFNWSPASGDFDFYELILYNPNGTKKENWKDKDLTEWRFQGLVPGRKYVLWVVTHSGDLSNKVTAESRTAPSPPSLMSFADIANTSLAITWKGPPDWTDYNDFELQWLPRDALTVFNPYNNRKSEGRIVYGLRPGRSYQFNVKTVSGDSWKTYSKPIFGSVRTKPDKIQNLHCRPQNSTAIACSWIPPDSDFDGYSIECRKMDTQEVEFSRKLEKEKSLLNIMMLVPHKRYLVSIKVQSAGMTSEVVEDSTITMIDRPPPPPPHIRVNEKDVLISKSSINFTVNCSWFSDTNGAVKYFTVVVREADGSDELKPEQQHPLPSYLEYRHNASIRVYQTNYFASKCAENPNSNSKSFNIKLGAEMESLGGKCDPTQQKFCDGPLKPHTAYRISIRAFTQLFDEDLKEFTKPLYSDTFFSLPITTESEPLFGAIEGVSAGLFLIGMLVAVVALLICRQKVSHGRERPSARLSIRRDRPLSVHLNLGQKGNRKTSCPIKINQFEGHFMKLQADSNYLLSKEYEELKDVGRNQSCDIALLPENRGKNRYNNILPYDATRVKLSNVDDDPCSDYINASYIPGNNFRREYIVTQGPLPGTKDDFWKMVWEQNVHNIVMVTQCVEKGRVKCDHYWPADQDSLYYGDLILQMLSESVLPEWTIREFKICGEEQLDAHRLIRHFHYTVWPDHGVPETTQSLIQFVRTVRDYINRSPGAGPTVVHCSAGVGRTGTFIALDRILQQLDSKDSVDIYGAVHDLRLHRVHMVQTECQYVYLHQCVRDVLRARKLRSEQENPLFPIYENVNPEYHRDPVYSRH

Row | Target | lysine labeling ratio R10:1
1 | UniProt P09758 (lysine site: K84) | 5.29
2 | UniProt P61978 (lysine site: K405) | 6.82
3 | PTPRB (lysine site: K718) (UniProt P23467) | 1.5 (active)
4 | SFN (lysine site: K49) (UniProt P31947) | 5.33
5 | NUMA1 (lysine site: K645) (UniProt Q14980) | 1.09 (active)
6 | FLNA (lysine site: K2133) (UniProt P21333) | 2.27

— the supplement of paper PMC11001985
